# Out of some 5,700 compounds screened, about 85 (1%) were called active. Rule as the data show it: active = p53-positive nuclei above about 36% (passing the limit was not always enough); inactive = the rest. The entries come from a sample that favours actives as a whole.
# Tests used:
# [1] = nuclear p53 accumulation, HPV+ cells – imaging, p53-positive nuclei imaging, 24 h, 48 h (AID 1508601); conditions: 24/48 h
# [2] = target: Cellular tumor antigen p53 (Homo sapiens) (UniProt P04637); experiment: as above; conditions: 24/48 h, stronger effect = higher value
# [3] = measured here: cell number at 24 h, Library stock concentration: 3.33 mM
# [4] = measured here: cell number at 48 h, Library stock concentration: 3.33 mM
# [5] = Library stock concentration: 3.33 mM
# [6] = measured here: p53 positive nuclei at 24 h, Library stock concentration: 3.33 mM
# [7] = measured here: cell number at 24 h, Library stock concentration: 80 uM
# [8] = measured here: cell number at 24 h, Library stock concentration: 400 uM
# [9] = measured here: cell number at 24 h, Library stock concentration: 2 mM
# [10] = measured here: cell number at 24 h, Library stock concentration: 10 mM
# [11] = measured here: cell number at 48 h, Library stock concentration: 80 uM
# [12] = measured here: cell number at 48 h, Library stock concentration: 400 uM
# [13] = measured here: cell number at 48 h, Library stock concentration: 2 mM
# [14] = measured here: cell number at 48 h, Library stock concentration: 10 mM
# [15] = Library stock concentration: 80 uM
# [16] = Library stock concentration: 400 uM
# [17] = Library stock concentration: 2 mM
# [18] = Library stock concentration: 10 mM
# [19] = measured here: p53 positive nuclei at 24 h, Library stock concentration: 80 uM
# [20] = measured here: p53 positive nuclei at 24 h, Library stock concentration: 400 uM
# [21] = measured here: p53 positive nuclei at 24 h, Library stock concentration: 2 mM
# [22] = measured here: p53 positive nuclei at 24 h, Library stock concentration: 10 mM
# [23] = measured here: cell number at 24 h, concentration not given here
# [24] = measured here: cell number at 48 h, concentration not given here
# [25] = measured here: p53 positive nuclei at 24 h, concentration not given here
# Cellular tumor antigen p53 (Homo sapiens), sequence (P04637 whole entry, looked up): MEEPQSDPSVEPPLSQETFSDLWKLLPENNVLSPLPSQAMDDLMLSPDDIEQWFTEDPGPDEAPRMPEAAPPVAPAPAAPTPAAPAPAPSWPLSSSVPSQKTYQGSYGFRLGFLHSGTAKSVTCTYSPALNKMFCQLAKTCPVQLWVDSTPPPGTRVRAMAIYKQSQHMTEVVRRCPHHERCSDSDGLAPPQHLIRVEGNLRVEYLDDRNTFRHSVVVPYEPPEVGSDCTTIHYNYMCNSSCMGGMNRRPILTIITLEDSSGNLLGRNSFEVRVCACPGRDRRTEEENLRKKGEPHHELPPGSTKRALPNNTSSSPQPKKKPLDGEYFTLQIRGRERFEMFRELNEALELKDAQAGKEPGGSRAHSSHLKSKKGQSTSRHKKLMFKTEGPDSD
smiles,measurement,setting,value
O=c1[nH]c2ccc(Cl)cc2c(NC2CN3CCC2CC3)c1-c1nc2ccccc2[nH]1 (stereo not drawn),"nuclei count, normalised",[1]; [3],52.7%
same,"nuclei count, normalised",[1]; [4],33.7%
same,"p53-positive nuclei, normalised",[2]; [5],34% (inactive)
same,"p53-positive nuclei, normalised",[2]; [6],8.33%
C[C@]12C=CC(=O)C=C1CC[C@@H]1[C@@H]2CC[C@]2(C)OC(=O)CC[C@@H]12,"nuclei count, normalised",[1]; [7],87.6%
same,"nuclei count, normalised",[1]; [8],90.3%
same,"nuclei count, normalised",[1]; [9],93%
same,"nuclei count, normalised",[1]; [10],89.5%
same,"nuclei count, normalised",[1]; [11],95.1%
same,"nuclei count, normalised",[1]; [12],95%
same,"nuclei count, normalised",[1]; [13],99.5%
same,"nuclei count, normalised",[1]; [14],97.4%
same,"p53-positive nuclei, normalised",[2]; [15],-0.0445% (inactive)
same,"p53-positive nuclei, normalised",[2]; [16],0.096% (inactive)
same,"p53-positive nuclei, normalised",[2]; [17],-0.0494% (inactive)
same,"p53-positive nuclei, normalised",[2]; [18],-0.00393% (inactive)
same,"p53-positive nuclei, normalised",[2]; [19],-0.0455%
same,"p53-positive nuclei, normalised",[2]; [20],0.101%
same,"p53-positive nuclei, normalised",[2]; [21],0.166%
same,"p53-positive nuclei, normalised",[2]; [22],-0.0487%
CC1=CC(=O)c2c(O)cccc2C1=O,"nuclei count, normalised","[1]; measured here: cell number at 24 h, Library stock concentration: 500 nM",119%
same,"nuclei count, normalised","[1]; measured here: cell number at 24 h, Library stock concentration: 1.5 uM",116%
same,"nuclei count, normalised","[1]; measured here: cell number at 24 h, Library stock concentration: 4.6 uM",126%
same,"nuclei count, normalised","[1]; measured here: cell number at 24 h, Library stock concentration: 13.7 uM",115%
same,"nuclei count, normalised","[1]; measured here: cell number at 24 h, Library stock concentration: 41 uM",118%
same,"nuclei count, normalised","[1]; measured here: cell number at 24 h, Library stock concentration: 123 uM",108%
same,"nuclei count, normalised","[1]; measured here: cell number at 24 h, Library stock concentration: 370 uM",94.6%
same,"nuclei count, normalised","[1]; measured here: cell number at 24 h, Library stock concentration: 1.111 mM",55.5%
same,"nuclei count, normalised","[1]; measured here: cell number at 24 h, Library stock concentration: 3.333 mM",48.6%
same,"nuclei count, normalised",[1]; [10],49%
same,"nuclei count, normalised","[1]; measured here: cell number at 48 h, Library stock concentration: 500 nM",113%
same,"nuclei count, normalised","[1]; measured here: cell number at 48 h, Library stock concentration: 1.5 uM",115%
same,"nuclei count, normalised","[1]; measured here: cell number at 48 h, Library stock concentration: 4.6 uM",120%
same,"nuclei count, normalised","[1]; measured here: cell number at 48 h, Library stock concentration: 13.7 uM",115%
same,"nuclei count, normalised","[1]; measured here: cell number at 48 h, Library stock concentration: 41 uM",118%
same,"nuclei count, normalised","[1]; measured here: cell number at 48 h, Library stock concentration: 123 uM",111%
same,"nuclei count, normalised","[1]; measured here: cell number at 48 h, Library stock concentration: 370 uM",102%
same,"nuclei count, normalised","[1]; measured here: cell number at 48 h, Library stock concentration: 1.111 mM",32.4%
same,"nuclei count, normalised","[1]; measured here: cell number at 48 h, Library stock concentration: 3.333 mM",31.9%
same,"nuclei count, normalised",[1]; [14],32.5%
same,"p53-positive nuclei, normalised",[2]; Library stock concentration: 500 nM,-0.129% (inactive)
same,"p53-positive nuclei, normalised",[2]; Library stock concentration: 1.5 uM,-0.0912% (inactive)
same,"p53-positive nuclei, normalised",[2]; Library stock concentration: 4.6 uM,0.131% (inactive)
same,"p53-positive nuclei, normalised",[2]; Library stock concentration: 13.7 uM,-0.0585% (inactive)
same,"p53-positive nuclei, normalised",[2]; Library stock concentration: 41 uM,-0.0569% (inactive)
same,"p53-positive nuclei, normalised",[2]; Library stock concentration: 123 uM,0.196% (inactive)
same,"p53-positive nuclei, normalised",[2]; Library stock concentration: 370 uM,-0.0821% (inactive)
same,"p53-positive nuclei, normalised",[2]; Library stock concentration: 1.111 mM,48.3% (active)
same,"p53-positive nuclei, normalised",[2]; Library stock concentration: 3.333 mM,2.14% (inactive)
same,"p53-positive nuclei, normalised",[2]; [18],-0.248% (inactive)
same,"p53-positive nuclei, normalised","[2]; measured here: p53 positive nuclei at 24 h, Library stock concentration: 500 nM",0.0252%
same,"p53-positive nuclei, normalised","[2]; measured here: p53 positive nuclei at 24 h, Library stock concentration: 1.5 uM",0.031%
same,"p53-positive nuclei, normalised","[2]; measured here: p53 positive nuclei at 24 h, Library stock concentration: 4.6 uM",-0.0368%
same,"p53-positive nuclei, normalised","[2]; measured here: p53 positive nuclei at 24 h, Library stock concentration: 13.7 uM",0.0863%
same,"p53-positive nuclei, normalised","[2]; measured here: p53 positive nuclei at 24 h, Library stock concentration: 41 uM",-0.027%
same,"p53-positive nuclei, normalised","[2]; measured here: p53 positive nuclei at 24 h, Library stock concentration: 123 uM",0.171%
same,"p53-positive nuclei, normalised","[2]; measured here: p53 positive nuclei at 24 h, Library stock concentration: 370 uM",0.0792%
same,"p53-positive nuclei, normalised","[2]; measured here: p53 positive nuclei at 24 h, Library stock concentration: 1.111 mM",61.6%
same,"p53-positive nuclei, normalised","[2]; measured here: p53 positive nuclei at 24 h, Library stock concentration: 3.333 mM",3.81%
same,"p53-positive nuclei, normalised",[2]; [22],-0.148%
O=C1c2ccccc2C(=O)c2ccccc21,"nuclei count, normalised",[1]; [23],102%
same,"nuclei count, normalised",[1]; [24],96.8%
same,"p53-positive nuclei, normalised",[2]; concentration not given here,-0.00139% (inactive)
same,"p53-positive nuclei, normalised",[2]; [25],-0.102%
O=C1C(=O)c2cccc3cccc1c23,"nuclei count, normalised",[1]; [7],115%
same,"nuclei count, normalised",[1]; [8],118%
same,"nuclei count, normalised",[1]; [9],118%
same,"nuclei count, normalised",[1]; [10],109%
same,"nuclei count, normalised",[1]; [11],119%
same,"nuclei count, normalised",[1]; [12],112%
same,"nuclei count, normalised",[1]; [13],115%
same,"nuclei count, normalised",[1]; [14],115%
same,"p53-positive nuclei, normalised",[2]; [15],0.0597% (inactive)
same,"p53-positive nuclei, normalised",[2]; [16],0.0621% (inactive)
same,"p53-positive nuclei, normalised",[2]; [17],0.165% (inactive)
same,"p53-positive nuclei, normalised",[2]; [18],0.252% (inactive)
same,"p53-positive nuclei, normalised",[2]; [19],-0.0696%
same,"p53-positive nuclei, normalised",[2]; [20],-0.0154%
same,"p53-positive nuclei, normalised",[2]; [21],0.208%
same,"p53-positive nuclei, normalised",[2]; [22],0.327%
C[C@]12NC(Cc3ccccc31)c1ccccc12,"nuclei count, normalised",[1]; [3],121%
same,"nuclei count, normalised",[1]; [4],112%
same,"p53-positive nuclei, normalised",[2]; [5],-0.107% (inactive)
same,"p53-positive nuclei, normalised",[2]; [6],-0.588%
CCCCC/C=C\C/C=C\C/C=C\C/C=C\CCCC(=O)NCCF,"nuclei count, normalised",[1]; [23],90.3%
same,"nuclei count, normalised",[1]; [24],90.8%
same,"p53-positive nuclei, normalised",[2]; concentration not given here,0.105% (inactive)
same,"p53-positive nuclei, normalised",[2]; [25],-0.0127%

# — PubChem BioAssay AID1508601 (ICCB-Longwood Screening Facility, Harvard Medical School, 2020)
